The list is not random: actives were taken first. Their share in the collection is about 10%.
G9a block – blocks human histone lysine methyltransferase G9a | G9a H3K9 monomethylation, AlphaScreen, 2 h | Potency, µM (highest dose often 102 µM), inactives show at the highest dose activity, negative = inhibition, usual class: inhibitors | 350,000 tested, 8.8% active | AID 504332; note: potency is the fitted concentration of half-maximal effect; nearly all actives have a fitted effect of over 75% in size
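AlphaScreen read-out: biotin-H3K9 peptide (500 nM) methylation by 20 nM enzyme with 20 uM SAM, 2 h at room temperature after 15 min compound preincubation; anti-monomethyl H3K9 antibody plus donor/acceptor beads, 10 min dark.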
PLK1 PBD inh – PLK1 (human) polo-box domain binding inhibition; Potency, µM, without a hit: max response, negative = inhibition, usual class: inhibitors; 360,000 tested, 2.8% active; Plk1 PBD binding of FITC phosphopeptide, fluorescence polarization; AID 720504; P53350; note: potency is the fitted concentration of half-maximal effect; series mostly up to about 57 µM; nearly all actives have a fitted effect of over 65% in size
Target sequence (P53350 whole entry, looked up, the tested form may be a part): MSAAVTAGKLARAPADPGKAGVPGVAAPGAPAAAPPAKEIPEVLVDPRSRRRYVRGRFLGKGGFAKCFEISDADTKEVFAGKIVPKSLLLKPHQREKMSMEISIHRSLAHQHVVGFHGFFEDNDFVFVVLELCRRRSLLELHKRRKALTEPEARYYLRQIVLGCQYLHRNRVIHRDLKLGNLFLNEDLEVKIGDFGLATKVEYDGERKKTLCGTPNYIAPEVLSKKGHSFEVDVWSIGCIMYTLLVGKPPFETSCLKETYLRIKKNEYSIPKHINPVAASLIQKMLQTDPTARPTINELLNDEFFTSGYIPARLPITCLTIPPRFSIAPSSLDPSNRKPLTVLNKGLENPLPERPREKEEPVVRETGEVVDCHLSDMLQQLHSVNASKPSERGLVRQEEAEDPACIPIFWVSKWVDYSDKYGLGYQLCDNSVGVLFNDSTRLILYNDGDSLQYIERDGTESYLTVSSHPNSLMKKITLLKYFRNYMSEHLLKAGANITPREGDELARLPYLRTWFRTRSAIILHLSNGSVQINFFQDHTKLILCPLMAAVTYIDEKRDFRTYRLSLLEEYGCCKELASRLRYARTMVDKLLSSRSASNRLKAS
CCT chaperon mod – modulators of cytosolic chaperonin (CCT/TRiC) activity; purified chaperonin ATPase assay, HTRF ADP detection, 30 min; activity change, % (no concentration beside the values), hits read low; 360,000 tested, 0.3% active; in the data active = activity change below about -30%
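TRiC at 40 or 20 nM final (batch-dependent) in 30 mM Tris pH 7.4, 100 mM KCl, 5 mM MgCl2, 1 mM DTT, with compound at single 76 uM and 10 uM ATP, 30 min at 37 deg C. ADP detected by HTRF Transcreener, 665/615 ratio.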
Mm-Cpn inhibitor – M. maripaludis TRiC chaperonin inhibition; AID 504842; Potency, µM (highest dose often 76.9 µM), for inactives: at the top dose activity, negative = inhibition, usual class: inhibitors; 330,000 tested, 0.031% active; purified Mm-Cpn ATPase, ADP Transcreener TR-FRET; note: potency is the fitted concentration of half-maximal effect; nearly all actives have a fitted effect of over 80% in size
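25 nM Mm-CPN + cpd, 10 min 37°C; + 10 uM ATP, 30 min 37°C; buffer 30 mM Tris pH 7.4, 100 mM KCl, 5 mM MgCl2, 1 mM DTT; Transcreener ADP HTRF detection 30 min RT.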
VDR inh – vitamin D3 receptor (human) inhibition; AID 504847; 400,000 tested, 0.93% active; VDR-SRC2-3 peptide fluorescence polarization, 2 h; Potency, µM, inactives show max response, negative = inhibition, hits mostly inhibitors; note: potency is the fitted concentration of half-maximal effect
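Reagent solutions, kept cold and dark, are dispensed first; compounds are then pinned in at 23 nl, plates briefly spun, and incubated 2 h at ambient temperature. Inhibition of VDR–SRC2-3 peptide binding is read by fluorescence polarization.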
Sfp inh – inhibitors of Bacillus subtilis Sfp phosphopantetheinyl transferase | Q9F4F7 | Biochemical Sfp PPTase activity, qHTS | Potency, µM, without a hit: largest response in the series, negative = inhibition, most hits filed as inhibitors | 310,000 tested, 3.5% active | AID 1490;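 note: the enzyme is Sfp with the accession as filed and its product quenches rhodamine fluorescence; potency is the fitted concentration of half-maximal effect; 0% = enzyme reaction without inhibitor and -100% = no enzyme wells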
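Step 1, compound plus 15 nM Sfp-PPTase, 15 min, room temperature. Step 2, add rhodamine-CoA (5 uM) and BHQ-2-YbbR (12.5 uM). Step 3, read 525/598 nm fluorescence at 0 and 30 min.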
Active calls of the source: *; ? = inconclusive; nt = no result given; ! = not confirmed by another sample; [ ] = dose if it differs, or a comment. Unless noted, calls come from the whole dose curve; as a rule, active = well fitted curve in the direction sought with a large enough effect; inconclusive = small, poorly fitted or top-dose-only effect, or another doubt; inactive = no such curve, though single readings can be large; an effect the other way counts as inactive or inconclusive. Unless noted, % is set by controls: 0 for no effect and ±100 for the full control effect.

SMILES	G9a block	PLK1 PBD inh	CCT chaperon mod	Mm-Cpn inhibitor	VDR inh	Sfp inh
CC(C)(C)S(=O)(=O)/C(C#N)=C/c1sccc1C1OCCO1	0.2%	21.2µM*	-5.9	-0.2%	?	4.1%
Cc1[nH]c2ccccc2c1CCN(Cc1cccnc1)C(=S)Nc1cccc(F)c1	50.1µM*	-3.7%	-0.7	1.0%	-2.5%	10.1%
CCN(CC)S(=O)(=O)N1CCC(C(=O)NC2CCCc3ccccc32)CC1 (stereo unspecified)	-17.0%[59 µM]	0.3%	0.4	4.8%	6.1%	1.7%
CC(=O)c1c(C)oc(C)c1CSCc1ccc(C(=O)O)o1	?	?	-2.2	-0.1%	-6.2%	44.7µM*
CC(=O)N/N=C/c1cc(C)n(-c2ccc(Br)cc2)c1C	?	7.1%	-0.2	-1.3%	2.3%	9.2%
CN1C(=O)c2oc3ccc(Br)cc3c(=O)c2C1c1ccncc1 (stereo unspecified)	15.8µM*	nt	nt	-1.2%	nt	39.8µM*
COc1ccccc1CCNC(=O)CCCn1c(=O)c2cccn2c2cccnc21	-2.8%[59 µM]	nt	nt	nt	4.4%	nt
CCN(CC)c1ccc(/C=N/N2CC(=O)NC2=S)cc1	7.94µM*	-21.4%	-1.7	-3.6%	13.0%	nt
COc1ccccc1Cn1c(=S)[nH]c2cc(C(=O)N3CCC(C(N)=O)CC3)ccc2c1=O	79.4µM*	-4.5%	0.7	1.2%	-7.8%	?
O=C(N=C1SC2CS(=O)(=O)CC2N1c1ccc(Cl)cc1Cl)C1CCCO1 (stereo unspecified)	3.1%	-10.8%	1.5	1.5%	23.2%	0.4%
COc1ccc(/C=N/NC(=O)CNC(=O)c2cccs2)cc1	19.2%[59 µM]	-3.5%	0.1	1.8%	-15.6%	8.8%
CN1CCN(C(=O)C(=O)Nc2c3c(nn2-c2ccc(Cl)cc2)CSC3)CC1	-2.9%[59 µM]	nt	nt	nt	13.9%	nt
CCOc1ccc(NC(=O)Cn2c(=O)n(CC(=O)NCc3ccccc3Cl)c(=O)c3sccc32)cc1	0.7%[59 µM]	nt	nt	nt	15.8%	nt
Cc1cc(C)c2c(N)c(C(=O)N3CCc4ccccc4C3)sc2n1	70.8µM*	-6.7%	1.6	-4.2%	7.5%	56.2µM*
CCCNC(=O)Cn1cnc2sc(C(=O)NCCCN3CCOCC3)c(C)c2c1=O	nt	-20.6%	2.1	0.2%	?	10.2%
Cc1ccc(N2C(=O)[C@@H]3C(c4cccnc4)=NO[C@@H]3C2=O)c(C)c1	?	-3.7%	0.5	0.2%	-20.0%	23.7%
NC(=O)c1ccc(/C=N/O)nc1	3.55µM*	-6.3%	1.1	-4.2%	10.0%	-68.3%
Cc1cccc(NC(=S)NNC(=O)c2csc(C(C)C)c2)c1	?	-20.1%	-3.3	2.0%	2.4%	9.7%
Cc1ccc(CN2CCC(CNC(=O)Nc3c(C)cccc3C)C2)cc1 (stereo unspecified)	-43.4%[59 µM]	nt	nt	nt	-5.1%	nt
CCOC(=O)c1ccc(NC(=S)N2CCSC2c2ccc(OC)cc2)cc1 (stereo unspecified)	?	-15.1%	-4.6	-0.5%	-3.0%	-1.4%
CC(C)(C)c1ccc(OCCC(=O)OCC(=O)Nc2ccc(N3CCOCC3)cc2)cc1	44.7µM*	-0.1%	3.4	2.3%	-25.5%	nt
Fc1ccc(CNCCC(Cc2ccccc2)c2ccco2)cc1 (stereo unspecified)	-42.1%	-11.1%	-1.2	0.1%	12.9%	11.4%
CC(=O)Nc1nc(C)c(-c2csc(Nc3cccc(C(C)=O)c3)n2)s1	39.8µM*	-5.3%	-2.7	-2.4%	-12.9%	-9.2%
COc1ccccc1NC(=O)Nc1cccc(C(=O)O)c1	8.2%	-1.5%	-50.2*	2.1%	3.3%	-11.5%
CC(C)(C)c1ccc(C(=O)N2CCNCC2)cc1	7.7%[12.7 µM]	-1.6%	-2.8	-2.8%	-7.0%	-13.0%
SMILES	G9a block	PLK1 PBD inh	CCT chaperon mod	Mm-Cpn inhibitor	VDR inh	Sfp inh
COc1ccc(C(=O)Cn2c(C)nc([N+](=O)[O-])c2Br)cc1	7.6%	-29.7%	-0.5	0.3%	?	17.5%
O=C(COc1ccccc1Cl)OCc1cc(=O)n2nc(C3CCCCC3)sc2n1	7.9%[59 µM]	nt	nt	nt	5.9%	nt
CN(C)c1ccc(C(CNS(=O)(=O)c2ccc(Br)cc2)N2CCCC2)cc1 (stereo unspecified)	17.8µM*	nt	nt	nt	3.8%	nt
O=c1c(CCc2ccccc2)nc2cnc(N3CCNCC3)nc2n1-c1ccccc1	-2.7%[0.501 µM]	nt	nt	nt	3.2%	8.8%
CCCCN1C(=O)C2Cc3c([nH]c4ccccc34)CN2C1=S (stereo unspecified)	?	-12.0%	0.4	-15.4%	-11.7%	56.2µM*
Cc1cccc(NC(=O)CSc2ccc(-c3ccco3)nn2)c1C	-12.7%[59 µM]	-14.4%	3.5	-3.3%	-18.8%	22.4µM*
S=C(NCCc1ccccc1)NN=C1CCCCCC1	59.9%[12.7 µM]	26.7µM*	-0.9	?	-3.6%	17.9%
NN(CCO)C(=S)Nc1ccc(Cl)cc1	11.2µM*	-10.8%	-0.3	-3.1%	0.2%	-7.5%
COc1ccccc1NC(=O)CN1CCN(CC(=O)Nc2cc(NC(C)=O)ccc2OC)CC1	39.8µM*	-2.0%	2.3	0.9%	15.6%	-0.3%
CCOc1ccccc1-n1nnnc1SCC(=O)NC(=O)Cc1ccccc1	10µM*	-8.0%	-2.4	2.2%	2.7%	nt
O=C(Nc1ccc(Cl)c([N+](=O)[O-])c1)ONC1=NCCCCC1	5.3%	26.7µM*	-5.5	0.4%	-8.2%	11.6%
CCOC(=O)N1CCN(c2ccc([N+](=O)[O-])cc2)CC1	10.3%[59 µM]	-2.5%	-3.2	1.4%	-17.9%	1.0%
O=[N+]([O-])c1cc(S(=O)(=O)O)cc([N+](=O)[O-])c1NN(c1ccccc1)c1ccccc1	50.1µM*	-23.2%	-2.8	0.4%	-15.8%	-23.6%
CC(NCC1(N2CCOCC2)CCCCC1)C(=O)Nc1ccc(Cl)cc1Cl (stereo unspecified)	31.6µM*	-2.1%	-3.2	-1.9%	-9.2%	56.2µM*
CCO/C=C1/C(=O)N(CC)c2ccccc21	?	15µM*	-2.7	-1.2%	-16.8%	11.8%
O=C(NC(=S)Nc1ccccc1N1CCCC1)c1ccc(F)cc1	31.6µM*	?	0.3	3.5%	-18.0%	?
COc1cccc2sc(N3CCN(C(=O)CCS(=O)(=O)c4ccc(F)cc4)CC3)nc12	-1.1%[59 µM]	nt	nt	nt	8.4%	nt
COc1ccc(C2/C=C\CN([S+](=O)([O-])c3ccc4ccccc4c3)C(C)C(=O)N2Cc2ccc(F)cc2)cc1 (stereo unspecified)	nt	nt	nt	nt	-7.0%	3.0%
Cc1cccc(-c2cc3nc4c(c(NCc5ccco5)n3n2)CCCC4)c1	0.3%[59 µM]	-6.7%	-0.9	-5.8%	1.7%	50.1µM*
CCOc1ccccc1Oc1coc2cc(OCC(=O)O)ccc2c1=O	14.1µM*	-14.0%	-1.4	1.5%	9.6%	22.8%
CCOc1cccc2cc(-c3nc4sc5c(c4c(=O)[nH]3)CCC(C(C)(C)C)C5)c(=O)oc12 (stereo unspecified)	-10.3%[59 µM]	nt	nt	nt	3.5%	nt
COc1ccc(/C=N/Nc2ccccn2)cc1O	nt	2.2%	1.7	-2.4%	-8.8%	50.1µM*
O=[N+]([O-])CC(=Nc1ccc(Cl)cc1)N/N=C\c1oc(O)c2ccccc12	?	16.8µM*	4.2	-2.2%	?	-12.7%
COc1ccc(C(=O)NCCCN2CCOCC2)cc1	33.4%	-0.1%	-6.0	0.3%	-12.4%	5.1%
CN1c2ccsc2C(O)=C(C(=S)Nc2ccccc2)S1(=O)=O	?	21.2µM*	1.3	-0.5%	?	56.2µM*
